Our source for the MAPPIT interaction score values is the supplement of paper PMC10105736.

A number with no mark means an inactive call.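 The calls were made as follows: active = MAPPIT score above the 99th percentile of random reference set scores in the same batch; inactive = at or below it.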

Holding throughout (experiment): MAPPIT interaction score (arbitrary units); higher = stronger binary interaction signal, active = hit call of the paper
The target in one assay is Osi8. The following applies: MAPPIT configuration: N-C; pair source set: RRS.
Another assay has as its target Nup50. Conditions: MAPPIT configuration: N-N; pair source set: DPIM.
A further assay addresses Not3. The following applies: MAPPIT configuration: N-N; pair source set: Finley_Y2H.
A further assay addresses Nup62. Conditions: MAPPIT configuration: N-N; pair source set: Finley_Y2H.
The target in another assay is PHDP. The following applies: MAPPIT configuration: N-N; pair source set: Curagen_low_conf.
The target in another assay is Nup107. Conditions: MAPPIT configuration: N-C; pair source set: screen_4.
The next assay addresses dgt6. The following applies: pair source set: Lit-BM-16.
The target in the next assay is Nnk. The following applies: MAPPIT configuration: N-N; pair source set: Curagen_high_conf.
For the next assay, the target named is PAN3. Conditions: pair source set: RRS.
The next assay addresses Nup153. The following applies: MAPPIT configuration: N-N; pair source set: DPIM.
For another assay, the target named is Pen. Conditions: MAPPIT configuration: N-N; pair source set: Lit-BM-16.
The next assay deals with Or49b. Conditions: MAPPIT configuration: N-N; pair source set: DPIM.
The next assay has as its target Su(var)2-10. Conditions: MAPPIT configuration: N-N; pair source set: DPIM.
For another assay, the target named is PCID2. The following applies: MAPPIT configuration: N-N; pair source set: Lit-BS-16.
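Also: HEK293T cells with Epo stimulation, STAT-responsive firefly luciferase reporter, fold induction versus unstimulated cells divided by the larger fold induction of two negative controls lacking either bait or prey.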

B1: cid (protein)
chain: MPRHSRAKRAPRPSANNSKSPNDDDTAFRSPEPEDGTDYGLEFTTSQLTLQDNNRRSSTLRRDAGRRQPAARDSSTSGEEEDQENRYPTTRSPQTRRMTVQQESKTRAAGPVAAQNQTRRRKAANPMSRAKRMDREIRRLQHHPGTLIPKLPFSRLVREFIVKYSDDEPLRVTEGALLAMQESCEMYLTQRLADSYMLTKHRNRVTLEVRDMALMAYICDRGRQF
For the molecule B1, in the assay with Osi8, the MAPPIT interaction score was -0.541.

B2: Nubp2 (protein)
chain: MLDKVKNVIVVLSGKGGVGKSTVSTQLSLALRKNGFKVGLLDIDLCGPSVPYLLGLEGRDIFQCDDGWVPVYTDESQTLAVMSIGFLLKNREDPVIWRGPKKTMMIRQFLTDVRWDELDYLIIDTPPGTSDEHITVMECLKEVGCHGAIIVTTPQEVALDDVRKEITFCKKTGINILGIVENMSGFVCPHCTSCTNIFSSNGGVSLATYAQVPHLGTLPIDPRVGILAGTTTSVLDELPDSTTAEVLTHIVEKLKTMLVS
Take B2: in the assay with Nup50, the MAPPIT interaction score is -0.182.

B3: Rga (protein)
chain: MANLNFQQPPRSIANAALAGRTTGGFGGSSLAGHVTPTSGMFQTDFANSYPGTANYGQAPQQQQQQQQQPQLSPNRNAQLSVGGPAISSGNRNANLFGQRQFVERRAMQGLGSGPMSNMGNFMQTGRGGYGTGGGGGGPLNNFHVFGGGGGSDTSTPALLDPTEFPSLTNARGQNDQTLPQSNPLQPPGSKPYGNFFTSFGMVKQPTSEQSEFTMSNEDFPALPGTQNSDGTTNAVGSVAGTGGSGGASTENHLDGTEKPMNSIVVSGSASGSSGSNVGVVGGNGLGAVGSGIGGLAVGGGGGAGSSGGGGVGGNAASGVVGGSHVGLVGSNSGIGGVNSVPNSNAMMGVGGGLGSGSGSSGSGAGGEHLNDNSSNDKLVKSGVQTSPDGKVTNIPATMVNNQFGMVGLLTFIRAAETDPNLVTLSLGTDLTGLGLNLNSQESLHTTFAGPFVAQPCRAQDVEFNVPPEYLINFAIRDKLTAPVLKKLQEDLLFFLFYTNIGDMMQLMAAAELHSREWRYHVEEKIWITRIPGIDQYEKNGTKERGTFYYFDAQSWKRLSKVFQIDPEKLDKCPNISAFMNGQSV
B3: the MAPPIT interaction score with Not3 was 0.172.

B4: Nup54 (protein)
chain: MSFFGSNTSLGATSTPAKTTGGLFGSPFGGTAATSQPAPAFGAQATSTPAFGAQPATSAFGAGSAFGATAAAPAFGAATGTSAFGGSAFGSTPAFGAATTTTAGTGLGGGGFGGFGAAPATSQAGLFGAPATSAAPPAFSGFGQQAAASTAPASGFSGFGTTTTSAPAFGGFGTSQSTGFGGGAFGSTFGKPANTTVTPGFGGFGGTSFMLGQPQQQPAPISADEAFAQSILNVSIFGDERDKIVAKWNYLQATWGTGKMFYSQSAAPVDITPENVMCRFKAIGYSRMPGKDNKLGLVALNFCRELSAVKPHQQQVIQTLHSLFGSKPNMLVHIDSIKELENKKCQIVIYVEEKLQHAPNESKRILATELSNYLNQATLKPQLNNLGVVEALALVLPDEDQLREYLENPPRGVDPRMWRQANSDNPDPTLYIPVPMVGFNDLKWRVKCQEQETDTHALYIKKVESELTELKKRHATATAKILEHKRKLAELSHRILRIIVKQECTRKVGTSLTPEEEALRTKLQNMLAVVSAPTQFKGRLSELLSQMRMQRNQFAANGGAEYALDKEAEDEMKTFLTMQQRAMEVLSDTVNKDLRALDVIIKGLPELRQS
On to B4, for which the MAPPIT interaction score in the assay with Nup62 is 5.79 (active); with PHDP, -0.274.

B5: dgt4 (protein)
chain: METPPTPTTTTPPSLTTEGTMDDIQYLLHLEAMRRFQEDSRNVKRQVEEQVRIWLDAKCEYQRDFGRLARLLKCGALQAAVDAHRVSDVNQVDQAAKDIASLRSKLGSDLRPAILDSNDVKQCLEHLNTTHKPRLNLCRQQREFAQNQEALRSLRTAVDGLENGMEMGMIQAMDRLVEDLLPPRETNN
For the molecule B5, the MAPPIT interaction score with Nup107 is 1.57; with dgt6 (MAPPIT configuration: N-C), 1.64; in the assay with dgt6 (MAPPIT configuration: N-N), 4.36 (active).

B6: mei-S332 (protein)
chain: MGSKVEQQYKLLNAELMDQVQKQRLEIGEYRKRVISLEREIMDIREEHVLQNHRQRMENISIVRSLMLSLNVDSDSLAVRQEPAPAAQINRPSGPRRSSREICKDMRRTCALARTTRPISPRRSSSVTSTVSSTSRRSSAEVQSEVVTTRIPEDRRANKPTPPPRRPAELVFDEDDSDDDFDEAVSPVEETQTEQNEENNRLFSIIEENGSEGESTDSSSSCEAIYCDTTFESSPPNAQVTVTPSGRALREVDTNIPVAVSLSRGKETGKGSWLAISVAVEDSPQEPSIQCPRLAVTRPSQSSGIFPDVNGLTPRRSLFNGIGKMAGSTSTPKSFLVEEMPSIRTRSRTAANKKSENTDMSSSFCNNSARPSRSCRPTSLVEPSLKNKLRNGSKGKAKAKK
As to B6, the MAPPIT interaction score with Nnk was -0.26.

B7: Dsp1 (protein)
chain: MEHFHQIQQTIQHYQQQLAAQQQQQVQQQQLQQHQVVVQQNQQQAHQNSSNTTAGVGTQQLFTYKMASSFPNPATTMAQVVATSNAAGTTGYDYRLNMAQAAAAAAVPGSQWWYSAANQGQVDANTAAQLQHQQQQQQQQQQQQQQQHQQQQQMQQQQQQQNVINSASPMSRVKADAKPRGRMTAYAYFVQTCREEHKKKHPDETVIFAEFSRKCAERWKTMVDKEKKRFHEMAEKDKQRYEAEMQNYVPPKGAVVGRGKKRKQIKDPNAPKRSLSAFFWFCNDERNKVKALNPEFGVGDIAKELGRKWSDVDPEVKQKYESMAERDKARYEREMTEYKTSGKIAMSAPSMQASMQAQAQKAALLAAAAQQQHQQLEEQHDDDDGDGDDDENQ
Take B7: the figures for the MAPPIT interaction score with PAN3 (MAPPIT configuration: N-C) and with PAN3 (MAPPIT configuration: N-N) were 0.573 and 0.707, respectively.

B8: Nup50 (protein)
chain: MAGKRQATSNLNHENWDLEEEPEERGTFRTATEEELKTRVIKKARRKIAGGSSAAEEDGAEEKTAEPKSVFSGFSGFGKPAASPAAGSPFSFLANVTAPATTSSSEPKKSAFSFGFSSSSSSADRPVSTSICGTASTSSTAPSPLPAKESTSTVDGAKPTTSIFGNISAAKKESSEAKTSSSSTSLTSTMETSEYRESVADLNRSVIKFLQDQMGKSPYCILTPVFKNYDEHLKDLQDEESARTNSTKSKTAQARSQEPVAKVSRASSPPKAATTFTFGKPSAPIGASVSPLAKKPNCTITSGGTTTTTATPLVSFGSTASFTAPVPSSSSIFSLTAKPTGEAKSDDTPKSSIFSFGAKDTTTKKDEPNFSAPKTNGFSFGLKSNNDDKPSTSLFAGFGKAPGGAGDGAKGFSFTNSATPFSLGNIHPPAAAAAPAEEEKEEDTPPKVEFKQVVEDDAIYSKRCKVFIKKDKDFGDRGVGTLYLKPVKDSEKIQLLVRADTNLGNILVNLILSKGIPCQRMGKNNVLMVCVPTPEDSKATSLLLRVKTGDEADDLLEKIKEHIK
In the case of B8, the figures for the MAPPIT interaction score with Nup153 and with Pen were 0.802 and 3.66 (active), respectively.

B9: Atx2 (protein)
chain: MNNNSKRKTRPTGGGASGGISRYNSNDNSLRPTNNKAGAGGGNGGAAVRPSAQGVYNNTFFMHSATALVGSVVEVRLRSGNIYEGVFRTFSGNFDIALELPACIKSKNLPEEGKVPKHIIFPADTVVTIVAKDFDSQYATAGAFQTDGAISDKCNGARPDEKELEPWDSGANGDIDIELDSAANGWDPNEMFRKNENTFGVTSTFDDSLASYTVPLDKGDSLEFKEAEAKAEKLAAEIENNPTCRDRLDLENGDEEALFAAVERPSTEQDQRGDRGDRERNDRDREREERDRDRDRDRGNKPRGAGDFQLRETMSSDRYITKQTRSITGPQLSHVGMSSQGSGRDRDTRGDGSMMMQSGGGSGQGGSTQSTAALMLAGGLKGVGPAPSANASADSSSKYSGGSMVKRKTVPQGGKVMRNNVPTGGSNVSVSQGGNGNSVGQNKGGYQPSMGMPSQYSYQGNSQIMHGSSQYRNQSHMGGANKLNGDSNANTNKPLPQRQMRQYQGSQSNSSLNYGGEPQSLGKPVHGSHGGHPGQNSNSPPLQTAGPQQQQQQQQQQQQQQQQQQPPQQQQHQNIQPQGQNTQPARQVRTRDNQMQELRQFGQDFQLAPSNTSPPQQQQQQQQQQQQHQVQQQQQRALQQSASPPQQQQQQQQQQQHVVLHQVPQTHLHQAALSQPHYVPQQQPQQAPLPQQQHVPHHMQQKAQQQQLVETQHQHVQKQHQSQPQVQQPPPQLLQDPSQQPLPIYHTMPPPQTSPVVVTSPVLLEQPPPQPMPVVQQQQTQQLATPKPEVSPAPPSSNTTTPTGIASTPTAGVIASAGSEKTTPAAPTPTSNSATVPTGTAATAGGATGTTPVVKKHVLNPSAKPFTPRGPSTPNPSRPHTPQTPVPMTNIYTTTGGHVPPAANQPIYVMQPQHPFPPQTHPQAGQPPRLRRSNYPPMAASQMHVSASAATGQPLITAGPIPQFIQYGHAPHQQQFQSHTYAPMQMRVYPDQPQQLQFMTQTPQSTTPSPGQPHQQFHPPPQPSPAGGGPQPAFTPPTQAATYQLMCVHPQSLLANHYFPPPTPQHPQQNQQQYQIVMQQHQPQ
Turning to B9, the MAPPIT interaction score in the assay with Or49b is -0.465; with Su(var)2-10, 0.0668.

B10: Fs(2)Ket (protein)
chain: MTSDIAMQLIAILEKTVSPDKNELLSAKNFLEQAAASNLPEFLKALSEILVNTANSAVARMAAGLQLKNHLTSKDEKVSQQYQDRWHQFPSEIRELIKNNILAALGTENTRPSCAAQCVAYVAVIELPINRWPMLIQTLVNKVVSEGSSEMHRESALEAIGYICQDIRFGVMENQSNDVLTAIIHGMRKVEPSNHVRLAATTALHNSLEFTKSNFEKDMERNFIMEVVCEATQCQDSQICVAALQCLVKIMTLYYQYMEPYMAQALFPITLAAMKSDNDAVALQGIEFWSNVCDEEIDLAIESQEATDQGRAPQRVSKHYARGALQFLTPVLVEKLTKQDECDDEDTWSPAKAASVCLMVLATCCEDEIVPHVLPFIKENIESPNWRFRDAAVMTFGSVLNGLETNTLKPLVEQAMPTLIRLMYDSSVIVRDTIAWTFGRICDIIPEAAINETYLQTLLECFVKSLKSEPRVAANVCWAFIGLSDAAWEAAVTNDGETPETYALSPYFEYIITQLLETTDRSDGAQANLRCAAYQALMDMIKNSPLDCYLVVQRTTLVILERLNQVMQMETQINNHSDRHQFNDLQSLLCATLQSVLRKVHEQDAPQISDAIMTALLTMFNSSAGKSGVVQEEAFLAVSTLVELLGAQFAKYMPAFKDFLVMGLKNFQEYQVCCAAVGLTGDIFRALKDLMVPYSNEIMTVLINNLTEPTIHRTVKPQVLSAFGDIALSIGNHFLPYLSMVLDMLRVASNLQTDANNFDMNEYINELRESILEAYTGIIQGLKGVDQTAHTDVMHMEPHLMHIISFIKRIAQEGDVSDSMLASAAGFIGDLCTSFGPRLYPLLDDAIITQFLAEGKRSKAQRTKMLCTWAVKEIKKINTQVITQ
In the case of B10, in the assay with PCID2, the MAPPIT interaction score was 0.0886.
